The text below walks through data of PubChem BioAssay AID1345085 (National Center for Advancing Translational Sciences (NCATS), 2018).

Records with an inconclusive call do not appear. Values without a mark were called inactive. The source made the active and inactive calls. The call rests on the fitted dose curve; in most records, active means well fitted cell-killing curve with a large enough effect; inconclusive means small, poorly fitted or top-dose-only effect, or effect the other way; inactive means no such curve, though single readings can be large or run the other way.
On the % scale 0 is the no-effect control and ±100 the full control effect; potency means the concentration at half of the fitted maximal effect.

This experiment concerns PA-1. Description: Confirmatory qHTS for gynecologic anti-cancer compounds from libraries of approved drugs and bioactive compounds. Further: nearly all actives have a fitted effect of over 55% in size. The note with it: gynecologic cancer cell panel viability, ATPlite luminescence, 48 h; series mostly up to 57.6 µM; activity change, negative = viability loss: at the top concentration. An outline of the steps:
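ATP-based luminescent viability (ATPlite) after 48 h drug treatment at 37 °C, 5% CO2, across 57.5 uM–0.977 nM in 1:3 steps. Cells seeded at 1,000 per well 16 h beforehand; IC50 values computed, HEK 293T as selectivity control.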
(qHTS replaces the single test concentration by a dilution series.)
Turning to `CCN1C[C@H](C)n2c(c(O)c3c(=O)n(Cc4ccc(F)c(Cl)c4)nc(C(=O)NC)c32)C1=O`, the “activity change, negative = viability loss” value was 33.3%. `CN(C)C1CCN(C(=O)c2ccc(NC(=O)Nc3nc(N4CCOCC4)nc(N4CCOCC4)n3)cc2)CC1`: the Potency was 1.09 µM (active).

Consider `CC(C)(C(=O)NCC(F)(F)C(F)(F)F)C(=O)NC1C(=O)Nc2ccccc2-c2ccccc21` (stereo unspecified), for which the Potency is 9.68 µM (active). On the same count and under the same terms, with `O=C(O)c1ccc(Nc2ncc3c(n2)-c2ccc(Cl)cc2C(c2c(F)cccc2F)=NC3)cc1` the figure was 0.968 µM (active). Still for that read-out and setting: with `CCCS(=O)c1ccc2nc(NC(=O)OC)[nH]c2c1` (stereo unspecified) the figure was 34.3 µM (active).

With `OCc1ccc(-c2ccc(-c3ccc(CO)s3)o2)s1`, the “activity change, negative = viability loss” value was -21.5% [at 19.5 µM].

Turning to `Cc1cc(C(=O)N2CCN(c3cccc(Cl)c3)CC2)n(-c2ccccc2)n1`, the Potency is 3.43 µM (active). As to `COc1ccc(-c2cc3nccn3c(Nc3ncccc3C(N)=O)n2)cc1OC`, the Potency is 6.11 µM (active). With `COc1ccc2cc3[n+](cc2c1OC)CCc1cc2c(cc1-3)OCO2`, the Potency is 0.968 µM (active).

On to `C[C@]12CCC(=O)C=C1CC[C@@H]1[C@@H]2[C@@H](O)C[C@@]2(C)[C@H]1CC[C@]2(O)C(=O)CO`, for which the Potency is 21.7 µM (active). For the compound `Cc1cnc(Nc2ccc(F)cc2Cl)nc1-c1c[nH]c(C(=O)NC(CO)c2cccc(Cl)c2)c1` (stereo unspecified), the Potency is 24.3 µM (active).

Consider `COc1cc2c(Nc3ccc(NC(=O)c4ccccc4)cc3)ncnc2cc1OCCCN1CCOCC1`, for which the Potency is 34.3 µM (active). On to `COc1cc2nccc(Oc3ccc(NC(=O)Nc4cc(C)on4)c(Cl)c3)c2cc1OC`, for which the Potency is 5.44 µM (active). For the compound `O=C(c1ccc(F)c(F)c1Nc1ccc(I)cc1F)N1CC(O)([C@@H]2CCCCN2)C1`, the Potency was 15.3 µM (active).

As for `C[C@@]1(C(=O)Nc2ccc(F)nc2)CCCN1c1nc(Nc2cc(C3CC3)[nH]n2)c2cccn2n1`, the Potency is 0.0343 µM (active).

With `O=C(Nc1cccnc1)N1CCC(Cc2cccc(Oc3ccc(C(F)(F)F)cn3)c2)CC1`, the Potency was 6.85 µM (active).

For `Cc1cc(SCc2sc(-c3ccc(C(F)(F)F)cc3)nc2C)ccc1OCC(=O)O`, the “activity change, negative = viability loss” value was -7.86%. In the case of `COc1ccc2c(c1)c(CC(=O)O)c(C)n2C(=O)c1ccc(Cl)cc1`, the Potency was 27.3 µM (active). For the compound `O=C1Cc2cc(CCN3CCN(c4nsc5ccccc45)CC3)c(Cl)cc2N1`, the Potency is 24.3 µM (active). In the case of `COc1ccccc1N1CCN(CC(O)COc2cccc3ccccc23)CC1` (stereo unspecified), the “activity change, negative = viability loss” value is -27.1%. `Nc1nccc(Oc2ccc(NC(=O)c3c[nH]cc(-c4ccc(F)cc4)c3=O)cc2F)c1Cl`: the Potency is 3.06 µM (active). Turning to `CNC(=O)c1ccccc1Sc1ccc2c(/C=C/c3ccccn3)n[nH]c2c1`, the Potency was 4.32 µM (active).

For the compound `COc1cc(N2CCC(N3CCN(C)CC3)CC2)ccc1Nc1ncc(Cl)c(Nc2ccccc2S(=O)(=O)C(C)C)n1`, the Potency is 3.43 µM (active). As for `COc1c(C)c2c(c(O)c1C/C=C(\C)CCC(=O)O)C(=O)OC2`, the Potency is 2.17 µM (active). As for `N#CC1(c2cccc(C(=O)Nc3cc(Oc4ccc5nc(NC(=O)C6CC6)sc5n4)ccc3F)c2Cl)CC1`, the Potency is 8.63 µM (active). On the same count and under the same terms, with `COc1cc2c(NC3CCN(C(C)C)CC3)nc(C3CCCCC3)nc2cc1OCCCN1CCCC1` the figure was 17.2 µM (active).
